Potency and affinity values are given separately. Calls of active or inactive are those of the source.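 Rule for the calls: active = cell killing, meaning signal decrease, with fitted half-maximal dose at or below ten times the top valid tested dose; inconclusive = poor fit, or flat curve with 30 to 70% signal loss; inactive = the rest.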
assay: ATP-based viability loss in HeLa cells – cell-based, CellTiter-Glo luminescence, cherry-pick samples, cytotoxicity control for MITF activator project, dose response (AID 540259); settings: 24 h; series mostly up to 35 µM

Question: Which outcome does the source give for O=C(Nc1ccc2ccccc2c1)c1cc(F)c(F)cc1Cl here?
Answer: inactive

Question: Which outcome does the source give for Cc1ccn2cc(C(=O)Nc3nnc(C)s3)nc2c1 here?
Answer: inactive

Question: Which outcome does the source give for Cc1nc(SCc2ccccc2)nc2c1CCC2 here?
Answer: inactive

Question: Which outcome does the source give for COc1ccccc1NC(=O)Nc1nc2ccc(S(N)(=O)=O)cc2s1 here?
Answer: inactive

Question: Which outcome does the source give for Cc1ccc(CNc2nc(C)cs2)cc1 here?
Answer: inactive

Question: Which outcome does the source give for Cc1nnc(NC(=O)c2ccc(N3CCCC3=O)cc2)s1 here?
Answer: inactive

Question: Which outcome does the source give for COc1ccc(Oc2ncnc3sccc23)cc1 here?
Answer: inactive

Question: Which outcome does the source give for COc1ccc(/C=C2\OC(=O)c3c(OC)cccc32)cc1OC here?
Answer: inactive

Question: For O=C(Cc1ccc(O)cc1)NC1CCCCCC1, which outcome is on record?
Answer: inactive

Question: For CC(C)(C)C(=O)c1sc(Nc2ccccc2)nc1N, which outcome is on record?
Answer: inactive

Question: With c1csc(-c2nc(N3CCCCC3)no2)c1 as the compound, how does the outcome read?
Answer: inactive

Question: For Nc1nc2ccccc2cc1-c1cccs1, which outcome is on record?
Answer: inactive

Question: For C/C(=C\C(=O)c1cccnc1)Nc1ccc(C)c(C)c1, which outcome is on record?
Answer: inactive

Question: With Brc1ccc(OCc2cn3ccccc3n2)cc1 as the compound, how does the outcome read?
Answer: inactive

Question: Which outcome does the source give for O=C(Nc1cccc(F)c1)NC1CCCCCCC1 here?
Answer: inactive

Question: Which outcome does the source give for CN(C)c1ccc(/C=C/c2cccc[n+]2[O-])cc1 here?
Answer: inactive

Question: For C=CCc1c(C)nc(-c2ccccc2)nc1N/N=C/c1ccncc1, which outcome is on record?
Answer: inactive

Question: Which outcome does the source give for O=C(NCc1ccc2c(c1)OCO2)Nc1cccc(Cl)c1 here?
Answer: inactive

Question: For Cn1cc(Br)c(C(=O)N/N=C/c2cc3c(cc2Cl)OCO3)n1, which outcome is on record?
Answer: inactive

Question: Which outcome does the source give for CN(C)S(=O)(=O)c1cccc(-c2nnc(-c3ccccc3)o2)c1 here?
Answer: inactive

Question: Which outcome does the source give for CCN(CC)c1ccc(-c2nc3cnccc3n2C)cc1 here?
Answer: inactive

Question: Which outcome does the source give for O=C(CCCc1ccccc1)c1ccccc1 here?
Answer: inactive

Question: With COc1ccccc1C(=O)NCCC(=O)NC1CCC(C)CC1 (stereo unspecified) as the compound, how does the outcome read?
Answer: inactive

Question: With CCCc1ccc(C(=O)NNc2ccccc2F)cc1 as the compound, how does the outcome read?
Answer: inactive

Question: With CC(C)c1ccc(NC(=O)Cn2ncc3ccccc32)cc1 as the compound, how does the outcome read?
Answer: inactive

Question: For c1ccc(SCc2nc(-c3ccccn3)no2)cc1, which outcome is on record?
Answer: inactive

Question: For CC1CCN(C(=O)Nc2ccc3nsnc3c2)CC1, which outcome is on record?
Answer: inactive

Question: Which outcome does the source give for CCCc1cc(C(=O)Nc2ccc(C(=O)OC)cc2)cs1 here?
Answer: inactive

Question: For Cc1cnc(NC(=O)Nc2ccc(Cl)cc2)s1, which outcome is on record?
Answer: inactive

Question: With Cc1cc(NC(=O)c2ccc(Cl)cc2)no1 as the compound, how does the outcome read?
Answer: inactive

Question: Which outcome does the source give for CC(C)C(=O)Nc1cccc(-c2cnc3ccccc3n2)c1 here?
Answer: inactive

Question: Which outcome does the source give for O=C(Nc1ccc2c(c1)OCO2)c1cc(-c2ccccc2Cl)on1 here?
Answer: inactive

Question: Which outcome does the source give for O=C(N/N=C/c1ccc(Cl)cc1Cl)c1cccc(F)c1 here?
Answer: inactive

Question: Which outcome does the source give for N#C/C(=N\Nc1ccccc1F)C(=N)N1CCCCC1 here?
Answer: inactive

Question: With Cc1ccc(CNc2ccc3c(c2)ncn3C(C)C)cc1 as the compound, how does the outcome read?
Answer: inactive

Question: For c1ccc(-c2nc3ccccc3[nH]2)cc1, which outcome is on record?
Answer: inactive
